B1: d6r1_design_ppi_1056_dldesign_0_cycle0_af2pred (protein)
chain: AAAAAAAAQAETDALADEARELAAKAAEKIDPEKGALLKELTDYYAAKARSGTDEAGRTGLRALLSAARNIVS
B2: d6r1_design_ppi_821_dldesign_0_cycle1_af2pred (protein)
chain: AAAQARAEARALNERARALLAAAPVGRAAEAEALATRALGLALAHREAFSNAEMTDILRTLARAAGAARQQAA
B3: d6r1_design_ppi_1153_dldesign_0_cycle0_af2pred (protein)
chain: TEAAAALLRKTIAALERRVERAPEMSLEEAKALAESAKVLLEAGKAVPEVAAAAEELYKRAEEVAKKKAEEAAA
B4: d6r1_design_ppi_801_dldesign_0_cycle0_af2pred (protein)
chain: AALAALTAEANARANAILGRAFAEALARTRAGESPAPVFAAAAAELRRLGEESNPEGRAIADSGIALLQAAA
B5: d6r1_design_ppi_1146_dldesign_0_cycle1_af2pred (protein)
chain: AEEEAAKLKAQADGLDTIATALIEQAKTGDAAVARGAAAAAVSLAKKAAELYKRAAKLAGDEKFGKEQAKKQKAKAKEAKEVAEKKAA
B6: d6r1_design_ppi_1088_dldesign_0_cycle1_af2pred (protein)
chain: GQAGTAKALINMARIGAKLGEEAYEVLKTIFETLANMIADPAWAEGGRAAREAIYAITMEIDPELAKRVLEEVE
B7: d6r1_design_ppi_695_dldesign_0_cycle1_af2pred (protein)
chain: EAAARQAAINAAALAVAKAVVDKAFADQSPAVVAGAKTMVTMIVNLYADPAKRPQAEALAENSHPAVREAVDAGLAAAAALAAA
B8: d6r1_design_ppi_658_dldesign_0_cycle1_af2pred (protein)
chain: LEEELEKAKNEAKLLLAEAAATLLATDAKGQKAAQLLAAAIAYLDTDPEQALKDAKEALKLVPDSEKVKKALEATEKALELKKKI
B9: d6r1_design_ppi_617_dldesign_0_cycle1_af2pred (protein)
chain: AAAQAQQLMNEALALLFEAARKAPDPSEILRAASKAAQGHLSGSLAEEALAYIREVAEKYPEVAELINEAAELYAQAAKL
B10: d6r1_design_ppi_1193_dldesign_0_cycle1_af2pred (protein)
chain: MEELKKLKEEAEKLFQKARDIMPQAVKAGNEAVSKVVEAQKYATEAAKLAKEGGDLEEAKKKYEKAKKYYEEALKLIAA
B11: d6r1_design_ppi_1169_dldesign_0_cycle1_af2pred (protein)
chain: ELEEEVERAVEEAREAAERAREAGKANPALAPQLEAVVRFLETAAEYARESGEEGTEALKEAVEAARGMAEAALAA
B12: d6r1_design_ppi_761_dldesign_0_cycle0_af2pred (protein)
chain: AEEKERLKELAKFAKEALKKVEELRAAIKANADDPAAVAAARDAMIALAKEAAEKDAEVGNAVMIALGDPEKGVEKLKEVTEKLEKAA
B13: d6r1_design_ppi_911_dldesign_0_cycle1_af2pred (protein)
chain: GAAERTGRALANTAVAFAKSGSEEEAVAFATQMAEQIAALPGAEAAVARMAEELAKVLSPEAAAKVREAAAAILAKAAA
B14: d6r1_design_ppi_1105_dldesign_0_cycle1_af2pred (protein)
chain: AEKERLKEAAKRSAEKARELAKAGYALGAKAAILAAVRAAKEAGDAELVKEVLEVAKEAAKHPEVKPALEEAKKALEEVKK
B15: d6r1_design_ppi_829_dldesign_0_cycle0_af2pred (protein)
chain: EEAKKKAEELIAEVKAYADAAAAAAAAAGAARGAAAAALAAAAIAGIKNIAKAAEEEIKEAAEDPEKQKEIAERAKENIDKILAVALG
B16: d6r1_design_ppi_807_dldesign_0_cycle1_af2pred (protein)
chain: AQAKRVSLAAALALLNSAIDAAADPKSAAALAEQAADLLESTGEAAPLGKKAKEAAKLLLEDPEKGKALAKEVAKKAAELLAKT
B17: d6r1_design_ppi_1193_dldesign_0_cycle0_af2pred (protein)
chain: EEERQQLLAEAEALFARANALLPAAAAAGSEATALVVESLEYASKAARLAREGGDLEEAQKLLEKAKKYLAEAEKLIAA
B18: d6r1_design_ppi_900_dldesign_0_cycle1_af2pred (protein)
chain: GEEAAREAEELERRAEELEELARRARELSAEELTEAALEAVRLANRAHALMTAGAPPEVAARLQEVAARALEAAERLSREAREKRA
B19: d6r1_design_ppi_785_dldesign_0_cycle1_af2pred (protein)
chain: AAAASAAQTATITRAAVASGNTFDAARAGAEMLHYQDPAVGEEVAKTVEEAKKLSPEEAKAAILAKFDAIAARYA
B20: d6r1_design_ppi_699_dldesign_0_cycle1_af2pred (protein)
chain: EEEAKEKIREAAKEAAAAAKAQDPAHAPLIEAAAKEIAEAAEKGLVEAQEKANALARAHPEAAQHFSLIFAFAAQAYAEAR
B21: d6r1_design_ppi_833_dldesign_0_cycle0_af2pred (protein)
chain: MTPMSAAVAAAEEAIAAATAADPERGGRIAQEAFRGLAQATAIYVTQGKAAGDAAAEELRKRFEAEKAKVEAEAA
B22: d6r1_design_ppi_973_dldesign_0_cycle1_af2pred (protein)
chain: EQKKAAEEAAKAIKEAAKKAKELGDEATANGLQAIATALKNAVEAGDYKAAAELAKIGAAQAATLPELAPLAKKIEKLAKKIEE
B23: d6r1_design_ppi_759_dldesign_0_cycle1_af2pred (protein)
chain: AAETERALRNAKAYATAAEHAAKAHPESPELKKLAAEAKAYYKKAAAAYAAGKKEEALKYAQKAIEKAAEAFSLLS
B24: d6r1_design_ppi_1043_dldesign_0_cycle1_af2pred (protein)
chain: AQASIQRGAQAANALMAAAAGYYAKKYKGPLGEKAKAAADQAAALAAQSAANPATAQANAQQASALLDELLKEVKAYEE
B25: d6r1_design_ppi_1117_dldesign_0_cycle0_af2pred (protein)
chain: SQQQTQQAQQQAQATIAQTQAARDELKKLAADPEARAAAESAAQQLAVAQDLNASGTLVGAQAALAMAQQALAVATATLAKAKAA
B26: d6r1_design_ppi_1013_dldesign_0_cycle0_af2pred (protein)
chain: SAEVQALLEEARRHIARAQKLLVAGNKEEALKEAEEAKKLAEEAKKLAADDPELAKSAEGLIKLAEAVIESAKA
B27: d8r1_design_ppi_530_dldesign_0_cycle0_af2pred (protein)
chain: AAALAAALAAAAEAAAAAEAEAVAAAVSETVAAAARAAIKSFESGANKELAKQAMAAASAAGAAMKAGDTAAAQQYAAQTQALVAQIA
B28: d6r1_design_ppi_1033_dldesign_0_cycle1_af2pred (protein)
chain: AAEEEAKNAQVRQLAAQAFSYNLLADAAKQLAAAKGPEYEAKAKEYQAKAAAYKAEAEALNPEVFAAALAEVQAKYDAAL
B29: d6r1_design_ppi_812_dldesign_0_cycle0_af2pred (protein)
chain: SAELAERLRRISELFRKAIESGVEEAKRYVEEAAREFARLSGDEERGRELAREAKEAVELGEEGKEAVRAVAQRMLLYGAQAA
B30: d6r1_design_ppi_848_dldesign_0_cycle0_af2pred (protein)
chain: AAAETGLKILEATVQALLKNASKYSAEAVKKLSEVLKASAEAEAKAGGEKLKERAKEIKKLAEEAEKKAKEAAKAKAE
B31: d6r1_design_ppi_848_dldesign_0_cycle1_af2pred (protein)
chain: AAGEKALEILKKTAQALLKNAPLLTAEAAAKLAKVIIDAAWAAAKKIGPEAEKVAKEVKALAKEAVAAAAAAAKARAA
B32: d6r1_design_ppi_1068_dldesign_0_cycle0_af2pred (protein)
chain: MAAELTAKAQEAVERAAAAEAAGLKEAATLYLKAAAYYHAGAVNPATAAENAAKGEEYLAQAEALEKAAA
B33: d6r1_design_ppi_1068_dldesign_0_cycle1_af2pred (protein)
chain: APAVLLAQAQKSAELALKALELGYNEAAVLFLQAASYFFAGAVNPATAATYAAKGVELIEKGLALLKAAS
B34: d6r1_design_ppi_1028_dldesign_0_cycle0_af2pred (protein)
chain: AAAIAATKAELAKGKALLAKAKAAPAAAWNEALAAELRAAANALNRAATALLAAGGDTALAVEATETAVELLKAAGEINRA
B35: d6r1_design_ppi_887_dldesign_0_cycle1_af2pred (protein)
chain: AAVEEATAKAKELREKATKLALEGIRTGNQELVEKAKEKAEKAKELGESSNEEAKEYAKVALAVAEMAKAAL
B36: d6r1_design_ppi_719_dldesign_0_cycle0_af2pred (protein)
chain: AAAAAAEAARQASAEKAKQLGLDLAEDARRLTEAGGSPAAVQAALNSAEAVARNLAAMGEVGKPFAEEVLKAAEEARKLAA
B37: d6r1_design_ppi_1061_dldesign_0_cycle1_af2pred (protein)
chain: AAAALAAAAAIAATLLAAGKAGDAATAAAALYGAALVLALADPAYAEVYDAVARAVSPAARAAGGAAAIALLAAAQA
B38: d6r1_design_ppi_759_dldesign_0_cycle0_af2pred (protein)
chain: MAKVEQLLNNAKAYAGAAENAARTHSENPELQKLAKEAKEYYEKAEKAYKEGKLKEAEEYAKKAIEKAAEAFSLLQ

target: CD276, Q5ZPR3
Sequence (Q5ZPR3 whole entry): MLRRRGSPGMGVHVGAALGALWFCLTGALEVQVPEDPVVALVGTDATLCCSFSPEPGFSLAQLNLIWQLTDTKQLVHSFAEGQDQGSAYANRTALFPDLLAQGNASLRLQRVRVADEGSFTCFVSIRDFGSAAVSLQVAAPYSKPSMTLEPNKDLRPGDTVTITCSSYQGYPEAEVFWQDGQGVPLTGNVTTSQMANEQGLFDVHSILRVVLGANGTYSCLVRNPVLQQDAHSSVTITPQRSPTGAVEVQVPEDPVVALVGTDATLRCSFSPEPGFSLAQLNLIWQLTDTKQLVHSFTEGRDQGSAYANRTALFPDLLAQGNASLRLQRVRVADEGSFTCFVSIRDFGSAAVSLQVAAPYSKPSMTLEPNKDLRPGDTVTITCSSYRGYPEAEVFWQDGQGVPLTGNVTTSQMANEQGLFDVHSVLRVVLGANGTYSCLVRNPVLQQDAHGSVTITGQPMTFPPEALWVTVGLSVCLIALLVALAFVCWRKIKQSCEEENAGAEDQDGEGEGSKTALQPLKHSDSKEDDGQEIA

Row | Binder | binding in a display sort
1 | B1 | not found (inactive)
2 | B2 | not found (inactive)
3 | B3 | not found (inactive)
4 | B4 | not found (inactive)
5 | B5 | not found (inactive)
6 | B6 | not found (inactive)
7 | B7 | not found (inactive)
8 | B8 | not found (inactive)
9 | B9 | not found (inactive)
10 | B10 | not found (inactive)
11 | B11 | not found (inactive)
12 | B12 | not found (inactive)
13 | B13 | not found (inactive)
14 | B14 | not found (inactive)
15 | B15 | not found (inactive)
16 | B16 | not found (inactive)
17 | B17 | not found (inactive)
18 | B18 | not found (inactive)
19 | B19 | not found (inactive)

Row | Binder | binding in a display sort
20 | B20 | not found (inactive)
21 | B21 | not found (inactive)
22 | B22 | not found (inactive)
23 | B23 | not found (inactive)
24 | B24 | not found (inactive)
25 | B25 | not found (inactive)
26 | B26 | not found (inactive)
27 | B28 | not found (inactive)
28 | B29 | not found (inactive)
29 | B30 | not found (inactive)
30 | B31 | not found (inactive)
31 | B32 | not found (inactive)
32 | B33 | not found (inactive)
33 | B34 | binds (active)
34 | B35 | not found (inactive)
35 | B36 | not found (inactive)
36 | B37 | not found (inactive)
37 | B38 | not found (inactive)

target: PDL1, Q9NZQ7
Sequence (Q9NZQ7 whole entry): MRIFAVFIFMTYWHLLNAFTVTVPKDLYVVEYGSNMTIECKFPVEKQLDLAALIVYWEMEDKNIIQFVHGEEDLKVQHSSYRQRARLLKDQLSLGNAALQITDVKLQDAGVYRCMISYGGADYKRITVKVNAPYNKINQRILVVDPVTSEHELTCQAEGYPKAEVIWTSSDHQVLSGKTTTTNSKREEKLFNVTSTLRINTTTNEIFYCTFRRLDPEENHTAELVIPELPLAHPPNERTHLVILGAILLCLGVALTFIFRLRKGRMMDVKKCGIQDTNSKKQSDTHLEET

Row | Binder | binding in a display sort
38 | B27 | not found (inactive)
